Records with an inconclusive call do not appear. Activity calls are given as the source filed them. Calls come from the whole dose curve; as a rule, active = well fitted curve in the direction sought with a large enough effect; inconclusive = small, poorly fitted or top-dose-only effect, or another doubt; inactive = no such curve, though single readings can be large; an effect the other way counts as inactive or inconclusive.
Assays:
[1] = qHTS of pediatric cancer cell lines to identify multiple opportunities for drug repurposing: Primary screen for NB-EBc1 cells (AID 1347095); note: potency is the fitted concentration of half-maximal effect
Procedure, shortened: (§1)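 Readout: CellTiter-Glo luminescence, 48 h treatment. Controls DMSO (neutral) and bortezomib 2.3 µM final (positive). Potency and efficacy taken from primary-screen concentration-response curves.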

[2] = qHTS of pediatric cancer cell lines to identify multiple opportunities for drug repurposing: Primary screen for U-2 OS cells (AID 1347096); note: nearly all actives have a fitted effect of over 50% in size; note: potency is the fitted concentration of half-maximal effect
Procedure, shortened: (§2)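 Cells (500-1,000/well) in growth media were settled 5 h at 37 degrees C, then given compounds for 48 h. Viability was read as CellTiter-Glo luminescence. Primary runs used MIPE at 11 points (0.78 nM-46 µM) and NPC at 8 points (0.59 nM-46 µM); follow-ups used 11 points.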

[3] = qHTS of pediatric cancer cell lines to identify multiple opportunities for drug repurposing: Primary screen for SK-N-SH cells (AID 1347098); note: nearly all actives have a fitted effect of over 65% in size; note: potency is the fitted concentration of half-maximal effect
Procedure, shortened: (§3)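 Cells (500-1,000/well) rested 5 h, then received compounds for 48 h; metabolically active cells were measured by CellTiter-Glo luminescence. Final concentrations spanned up to 46 µM (MIPE, 11-point) or 0.59 nM-46 µM (NPC, 8-point) in primary screens, 11-point in follow-ups.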

[4] = qHTS of pediatric cancer cell lines to identify multiple opportunities for drug repurposing: Primary screen for OHS-50 cells (AID 1347103); note: nearly all actives have a fitted effect of over 40% in size; note: potency is the fitted concentration of half-maximal effect
Procedure, shortened: as §3

[5] = qHTS of pediatric cancer cell lines to identify multiple opportunities for drug repurposing: Primary screen for RD cells (AID 1347104); note: nearly all actives have a fitted effect of over 55% in size; note: potency is the fitted concentration of half-maximal effect
Procedure, shortened: as §1

[6] = qHTS of pediatric cancer cell lines to identify multiple opportunities for drug repurposing: Primary screen for control Hh wild type fibroblast cells (AID 1347106); note: nearly all actives have a fitted effect of over 55% in size; note: potency is the fitted concentration of half-maximal effect
Procedure, shortened: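 Viability after 48 h compound treatment at 37C, 500-1,000 cells/well, read as ATP luminescence with CellTiter-Glo. Primary screens used 11-point (MIPE, 0.78 nM-46 µM) or 8-point (NPC, 0.59 nM-46 µM) final concentrations; follow-up screens used 11-point dilutions.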

[7] = qHTS of pediatric cancer cell lines to identify multiple opportunities for drug repurposing: Primary screen for Rh41 cells (AID 1347108); note: nearly all actives have a fitted effect of over 70% in size; note: potency is the fitted concentration of half-maximal effect
Procedure, shortened: as §1

[8] = qHTS of pediatric cancer cell lines to identify multiple opportunities for drug repurposing: Confirmatory screen for SK-N-MC cells (AID 1347111);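 note: cells exposed to compound for 48 h before the readout; nearly all actives have a fitted effect of over 70% in size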; note: potency is the fitted concentration of half-maximal effect
Procedure, shortened: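 Metabolically active cells were quantified by ATP-dependent luminescence (CellTiter-Glo, 15 min at room temperature) following 48 h treatment. Cells had been plated at 500-1,000 per well and settled for 5 h beforehand.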

[9] = qHTS of pediatric cancer cell lines to identify multiple opportunities for drug repurposing: Confirmatory screen for BT-12 cells (AID 1347112); note: nearly all actives have a fitted effect of over 55% in size
Procedure, shortened: as §2

[10] = qHTS of pediatric cancer cell lines to identify multiple opportunities for drug repurposing: Primary screen for Saos-2 cells (AID 1347097); note: nearly all actives have a fitted effect of over 40% in size; note: potency is the fitted concentration of half-maximal effect
Procedure, shortened: as §1

[11] = qHTS of pediatric cancer cell lines to identify multiple opportunities for drug repurposing: Primary screen for BT-12 cells (AID 1347101); note: nearly all actives have a fitted effect of over 25% in size; note: potency is the fitted concentration of half-maximal effect
Procedure, shortened: as §3

[12] = qHTS of pediatric cancer cell lines to identify multiple opportunities for drug repurposing: Primary screen for Rh18 cells (AID 1347102); note: nearly all actives have a fitted effect of over 65% in size; note: potency is the fitted concentration of half-maximal effect
Procedure, shortened: as §2

[13] = qHTS of pediatric cancer cell lines to identify multiple opportunities for drug repurposing: Primary screen for MG 63 (6-TG R) cells (AID 1347105); note: nearly all actives have a fitted effect of over 50% in size; note: potency is the fitted concentration of half-maximal effect
Procedure, shortened: as §1

[14] = qHTS of pediatric cancer cell lines to identify multiple opportunities for drug repurposing: Primary screen for Rh30 cells (AID 1347107); note: nearly all actives have a fitted effect of over 75% in size; note: potency is the fitted concentration of half-maximal effect
Procedure, shortened: as §2

[15] = qHTS of pediatric cancer cell lines to identify multiple opportunities for drug repurposing: Confirmatory screen for NB1643 cells (AID 1347109); note: nearly all actives have a fitted effect of over 45% in size; note: potency is the fitted concentration of half-maximal effect
Procedure, shortened: as §2

[16] = qHTS of pediatric cancer cell lines to identify multiple opportunities for drug repurposing: Confirmatory screen for A673 cells (AID 1347110);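 note: cells exposed to compound for 48 h before the viability read; nearly all actives have a fitted effect of over 65% in size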; note: potency is the fitted concentration of half-maximal effect
Procedure, shortened: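 Cells plated at 500-1,000/well were treated five hours later with multi-point dilutions up to 46 µM final. After two days, CellTiter-Glo was added and luminescence read.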

[17] = qHTS of pediatric cancer cell lines to identify multiple opportunities for drug repurposing: Confirmatory screen for LAN-5 cells (AID 1347113); note: nearly all actives have a fitted effect of over 65% in size; note: potency is the fitted concentration of half-maximal effect
Procedure, shortened: as §2

[18] = qHTS of pediatric cancer cell lines to identify multiple opportunities for drug repurposing: Primary screen for NB1643 cells (AID 1347099); note: nearly all actives have a fitted effect of over 50% in size; note: potency is the fitted concentration of half-maximal effect
Procedure, shortened: as §1

[19] = qHTS of pediatric cancer cell lines to identify multiple opportunities for drug repurposing: Primary screen for LAN-5 cells (AID 1347100); note: potency is the fitted concentration of half-maximal effect
Procedure, shortened: as §2

N#Cc1c(C2CCNCC2)cc(-c2c(O)cccc2OCC2CC2)nc1N
Potency [1]: 18.7 µM (active) | Potency [2]: inactive | Potency [3]: 21.5 µM (active) | Potency [4]: 15.3 µM (active) | Potency [5]: 16.6 µM (active) | Potency [6]: inactive | Potency [7]: 14.8 µM (active) | Potency [8]: inactive | Potency [9]: inactive

CC(C)N1[N]C(=C2C=c3cc(O)ccc3=N2)c2c(N)ncnc21
Potency [1]: 0.59 µM (active) | Potency [2]: 14.8 µM (active) | Potency [10]: 5.26 µM (active) | Potency [3]: 19.2 µM (active) | Potency [11]: 0.485 µM (active) | Potency [12]: 5.9 µM (active) | Potency [4]: 0.273 µM (active) | Potency [5]: 1.66 µM (active) | Potency [13]: 1.18 µM (active) | Potency [14]: 5.9 µM (active) | Potency [7]: 1.05 µM (active) | Potency [15]: 10.4 µM (active) | Potency [16]: 4.14 µM (active) | Potency [8]: 2.33 µM (active) | Potency [17]: 2.93 µM (active)

CN1C(C(=O)Nc2ccccn2)=C(O)c2sc(Cl)cc2S1(=O)=O
Potency [1]: 16.6 µM (active) | Potency [2]: inactive | Potency [3]: 9.61 µM (active) | Potency [18]: 18.7 µM (active) | Potency [11]: inactive | Potency [4]: inactive

Cc1cc(Nc2ncc3c(n2)N(C)C(=O)N(c2cc(NC(=O)c4cccc(C(F)(F)F)c4)ccc2C)C3)n(C)n1
Potency [1]: 0.743 µM (active) | Potency [2]: 0.935 µM (active) | Potency [10]: 0.372 µM (active) | Potency [18]: 0.209 µM (active) | Potency [19]: 0.935 µM (active) | Potency [12]: 0.59 µM (active) | Potency [4]: 0.217 µM (active) | Potency [5]: 0.418 µM (active) | Potency [13]: 0.59 µM (active) | Potency [6]: 0.743 µM (active) | Potency [7]: 0.743 µM (active) | Potency [16]: 0.414 µM (active) | Potency [8]: 0.369 µM (active) | Potency [17]: 0.465 µM (active)

Nc1ccc(C(=O)Nc2cccc(-c3nc(N4CCOCC4)c4oc5ncccc5c4n3)c2)cn1
Potency [1]: 2.35 µM (active) | Potency [2]: 18.7 µM (active) | Potency [10]: 8.33 µM (active) | Potency [18]: 2.35 µM (active) | Potency [19]: 6.62 µM (active) | Potency [12]: 14.8 µM (active) | Potency [4]: 6.11 µM (active) | Potency [5]: 10.5 µM (active) | Potency [6]: inactive

COc1ccc([C@@H]2CNC(=O)C2)cc1OC1CCCC1
Potency [1]: inactive | Potency [2]: inactive | Potency [3]: 3.04 µM (active) | Potency [18]: 1.32 µM (active) | Potency [19]: inactive | Potency [4]: inactive | Potency [5]: 3.32 µM (active) | Potency [13]: 5.9 µM (active) | Potency [7]: 3.72 µM (active)

COc1cc2c(cc1OC)[C@@H]1C(=O)c3ccc4c(c3O[C@@H]1CO2)C=CC(C)(C)O4
Potency [1]: 10.5 µM (active) | Potency [2]: inactive | Potency [10]: 13.2 µM (active) | Potency [18]: 3.32 µM (active) | Potency [19]: 18.7 µM (active) | Potency [11]: 0.0273 µM (active) | Potency [12]: inactive | Potency [5]: 0.264 µM (active) | Potency [16]: 16.5 µM (active) | Potency [8]: 2.33 µM (active) | Potency [17]: 3.69 µM (active)

O=C1c2c(O)cccc2[C@@H]([C@@H]2O[C@H](CO)[C@@H](O)[C@H](O)[C@H]2O)c2cc(CO)cc(O)c21
Potency [1]: inactive | Potency [2]: inactive | Potency [10]: inactive | Potency [3]: inactive | Potency [19]: inactive | Potency [11]: inactive | Potency [12]: inactive | Potency [4]: inactive | Potency [5]: inactive | Potency [13]: inactive | Potency [6]: inactive | Potency [14]: inactive | Potency [7]: inactive | Potency [15]: inactive | Potency [16]: inactive | Potency [17]: inactive

O=c1[nH]c(=O)n([C@H]2C[C@@H](O)[C@@H](CO)O2)cc1C=CBr
Potency [1]: inactive | Potency [2]: inactive | Potency [10]: inactive | Potency [18]: inactive | Potency [19]: inactive | Potency [11]: inactive | Potency [4]: inactive | Potency [5]: inactive | Potency [13]: inactive | Potency [6]: inactive | Potency [14]: inactive | Potency [7]: inactive

CCc1cc(C(C)=NOCc2ccc(C3CCCCC3)c(C(F)(F)F)c2)ccc1CN1CC(C(=O)O)C1
Potency [1]: 20.9 µM (active) | Potency [2]: inactive | Potency [11]: 3.06 µM (active) | Potency [4]: 8.63 µM (active) | Potency [5]: 5.9 µM (active) | Potency [6]: inactive | Potency [14]: inactive | Potency [15]: 29.3 µM (active) | Potency [16]: 13.1 µM (active) | Potency [8]: 8.27 µM (active)

CC(C)Oc1ccc(C(=O)N[C@H](CNC(=O)CN(C)C)Cc2ccc(-c3cn4cccc([C@H](C)O)c4n3)cc2)cc1Cl
Potency [1]: 0.372 µM (active) | Potency [2]: inactive | Potency [10]: 0.332 µM (active) | Potency [3]: 15.2 µM (active) | Potency [19]: 1.05 µM (active) | Potency [11]: 1.93 µM (active) | Potency [4]: 2.43 µM (active) | Potency [6]: inactive | Potency [7]: 1.18 µM (active)

CC(=O)OC[C@@H]1O[C@@H](n2ccc(=O)[nH]c2=O)[C@H](OC(C)=O)[C@H]1OC(C)=O
Potency [1]: inactive | Potency [2]: inactive | Potency [11]: inactive | Potency [12]: inactive | Potency [4]: inactive | Potency [5]: inactive | Potency [13]: inactive | Potency [6]: inactive

Nc1nc(=O)n([C@H]2C[C@H](O)[C@@H](CO)O2)cc1F
Potency [1]: 3.72 µM (active) | Potency [2]: inactive | Potency [10]: inactive | Potency [18]: inactive | Potency [12]: inactive | Potency [4]: inactive | Potency [5]: inactive | Potency [13]: inactive | Potency [6]: inactive | Potency [14]: inactive | Potency [7]: inactive

NC(=NCCCCCCN=C(N)N=C(N)Nc1ccc(Cl)cc1)N=C(N)Nc1ccc(Cl)cc1
Potency [1]: 26.4 µM (active) | Potency [2]: inactive | Potency [10]: 18.7 µM (active) | Potency [3]: 21.5 µM (active) | Potency [18]: 5.26 µM (active) | Potency [11]: 13.7 µM (active) | Potency [12]: 20.9 µM (active) | Potency [5]: 11.8 µM (active) | Potency [13]: 14.8 µM (active) | Potency [6]: 8.33 µM (active) | Potency [7]: 7.43 µM (active)

— PubChem BioAssay (NCATS)
